From PubChem
In the library only some 19% were active in any assay of this set; here they are far more common.
uPA generation – cell surface uPA generation inhibition; cell surface uPA generation assay, qHTS; actives 0.31% (n = 330,000); Potency, µM (titrated, usually from 38.3 µM), for the others: at the highest dose activity change, negative = inhibition, actives largely listed as inhibitors; AID 540303; active = well fitted inhibition curve with a large enough effect; inconclusive = small, poorly fitted or top-dose-only effect; inactive = no such curve, though single readings can be large or run the other way; tested in mouse RAW 264.7 cells; also: potency is read from the fitted curve at half-maximal effect; nearly all actives have a fitted effect of over 55% in size
HT1080NT lethal – kills 2HG-producing HT-1080-NT fibrosarcoma cells | HT-1080-NT fibrosarcoma viability, CellTiter-Glo ATP luminescence, 48 h | actives 1.6% (n = 360,000) | AID 686970 | Potency, µM (top dose mostly 46.1 µM), for inactives: at the highest dose activity, negative = less viability, usual class: cytotoxic;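 also: NT is the 2HG producing partner of a matched IDH1 knockdown line; potency is read from the fitted curve at half-maximal effect; 0% = DMSO-treated cells and -100% = media-only wells without cells; nearly all actives have a fitted effect of over 55% in size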
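Fibrosarcoma NT cells, 750 per well in 5% FBS RPMI, were exposed to compound for 48 hours. Viability: CellTiter-Glo luminescence.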
DT40 TDP1 CPT – growth inhibition of DT40 Tdp1-/-;hTDP1 cells with camptothecin (screen for TDP1 inhibitors); Potency, µM (series often up to 46.2 µM), for the others: at the top dose activity change, negative = growth inhibition, hits mostly inhibitors; actives 12% (n = 420,000); AID 686979; chicken DT40 Tdp1-/-;hTDP1 cells + 20 nM CPT, ATP luminescence, 48 h; also: potency is read from the fitted curve at half-maximal effect; nearly all actives have a fitted effect of over 55% in size
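Chicken DT40 Tdp1-/- cells complemented with human TDP1, 400 cells/well, exposed to compounds plus 20 nM camptothecin for at least 48 h at 37 C; viability read as ATP content by CellTiter-Glo luminescence.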
IL1B secr inh – blocks inflammasome-driven IL-1 beta release; THP-1 LPS/ATP IL-1B secretion, AlphaLISA, 16 h; stronger effect = lower value; activity change, % at 57.5 µM; actives 4.7% (n = 360,000); in the data active = activity change below about -50%; inconclusive = mostly about -30% to -49%
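THP-1 cells pretreated 1 hr with compounds (up to 57.5 uM final), then stimulated with LPS (250 ng/mL final) plus ATP (1.25 mM final); secreted IL-1B measured by AlphaLISA after 16 hr, decreased signal indicating inhibition.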
HT1080 IDH1KD tx – kills HT-1080 cells with IDH1 knockdown. AID 686971. Potency, µM (top dose mostly 46.1 µM), inactives show at the highest dose activity, negative = toxicity, actives largely listed as cytotoxic. actives 2% (n = 360,000). HT-1080 IDH1 knockdown viability, ATP luminescence, 48 h;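 also: potency is read from the fitted curve at half-maximal effect; 0% = DMSO wells and -100% = cell-free medium wells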
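Viability of IDH1-knockdown HT-1080 fibrosarcoma cells was assessed by CellTiter-Glo after 48 h at 37 °C with titrated compound; concentration-effect curves were classified by fit quality and response size.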
TDP1 cell noCPT – qHTS for Inhibitors of human tyrosyl-DNA phosphodiesterase 1 (TDP1): qHTS in cells in absence of CPT | DT40 Tdp1-/- hTDP1 cells, no CPT, ATP luminescence, 48 h | Potency, µM (highest dose often 46.2 µM), for inactives: top-dose activity change, negative = growth inhibition, hits mostly inhibitors | actives 15% (n = 420,000) | AID 686978, 2013; also: potency is read from the fitted curve at half-maximal effect; nearly all actives have a fitted effect of over 55% in size
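No-CPT arm: Tdp1-/-;hTDP1 DT40 cells (400/well) plus compounds, incubated ≥48 hr at 37 °C. Readout CellTiter-Glo luminescence.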
The depositor's hits bear a star; i = inactive; u = inconclusive; x = no result given; [ ] = another dose, or the depositor's remark. Unless noted, calls follow the shape of the dose curve; as a rule, active = well fitted curve in the direction sought with a large enough effect; inconclusive = small, poorly fitted or top-dose-only effect, or another doubt; inactive = no such curve, though single readings can be large; an effect the other way counts as inactive or inconclusive. Unless noted, % is scaled to controls: 0 for no effect and ±100 for the full control effect.

SMILES	uPA generation	HT1080NT lethal	DT40 TDP1 CPT	IL1B secr inh	HT1080 IDH1KD tx	TDP1 cell noCPT
CCOC(=O)c1ccccc1NC(=O)Cc1c(C(=O)O)n(C)c2ccccc12	-2%	-1%	-2%	-10	4%	-1%
COc1ccc(OC)c2[nH]c(=O)c(CCNC(=O)c3cc4ccccc4o3)cc12	-11%	0%	15µM*	-22	3%	u
CCS(=O)(=O)Nc1ccc(C(=O)OC)cc1	1%	1%	4%	-2	10%	-15%
N#Cc1ccccc1S(=O)(=O)N1CCN(C(=O)[C@@H]2CCCN2C(=O)c2cccs2)CC1	-2%	-4%	-2%	0	2%	-18%
COc1ccc(NC(=O)c2ccc(-c3ccccc3)cc2)cc1S(=O)(=O)N1CCOCC1	4%	1%	1%	27	-12%	-13%
CCn1c(C)nc2cc(C(=O)N/N=C(\C)c3ccccc3O)ccc21	-4%	-3%	3.7µM*	0	-16%	2.9µM*
CC(Nc1ccc(Cl)cc1)c1cc(Cl)ccc1O (stereo not drawn)	-1%	u	u	6	u	18µM*
COc1cccc(Nc2nc(-c3ccccc3O)nc3ccccc23)c1	-4%	-25%	u	4	-28%	u
CCc1ccc(S(=O)(=O)N2CCN(C(=O)c3cccnc3)CC2)cc1	-12%	4%	-1%	11	-1%	12%
C=CCN(C(=O)C1CC(=O)N(C2CCCC2)C1)c1nc(-c2ccc(S(C)(=O)=O)cc2)cs1 (stereo not drawn)	-7%	-19%	15µM*	0	-15%	15µM*
O=C(NCc1ccccc1Cl)C(=O)NCC(c1ccco1)S(=O)(=O)c1cccs1 (stereo not drawn)	x	x	u	x	x	16µM*
COCC(=O)N/N=C\c1ccc(OC/C=C/c2ccccc2)c(OC)c1	7%	-11%	u	i	-17%	u
COc1ccc(NC(=O)NC2CCCCC2C)cc1 (stereo not drawn)	-2%	7%	-16%	-9	8%	0%
COc1cccc(CN2CCC(c3nnc(SCC4CCCO4)n3C)CC2)c1O (stereo not drawn)	x	x	-3%	x	x	1%
CSc1oc(-c2ccc(F)cc2)nc1S(=O)(=O)c1ccccc1	12%	1%	-1%	13	1%	-15%
COc1ccc(N(CC(=O)Nc2cccc(N(C)S(C)(=O)=O)c2)S(C)(=O)=O)cc1OC	1%	0%	-25%	14	8%	-25%
CN1CCN(c2ccc(-c3cccc(NC(=O)COc4ccc(Cl)cc4)c3)nn2)CC1	-10%	0%	u	-70*	-12%	u
CC(C)(C)Nc1c2ccccc2nc2ccccc12	-10%	-10%	21µM*	-92*	-11%	18µM*
Cc1cc(C)c2c(N)c(S(=O)c3ccc(C(C)(C)C)cc3)sc2n1 (stereo not drawn)	-5%	-28%	u	-67*	-13%	u
CCOc1ccc(C(=O)Cn2c(=O)n3nc(CCn4nc(C)cc4C)nc3c3cc(OC)c(OC)cc32)cc1	x	x	14%	x	x	-2%
O=c1c2c3c(sc2nc2n1CCCCC2)CCC3	-5%	-1%	5%	7	-1%	-28%
CCN(Cc1ccccc1)C(=O)c1cccc(S(=O)(=O)N2CCN(c3ccccc3)CC2)c1	-4%	-15%	16µM*	-6	-1%	21µM*
COc1ccc(C(C)=O)cc1CSc1ccc(S(=O)(=O)N2CCOCC2)cn1	11%	1%	u	-15	-1%	u
CCN(C(=S)NC(=O)c1ccccc1Br)C1CCCCC1	-8%	7%	16µM*	0	3%	u
Nc1nc(N)c(N=O)c(Nc2cccc(Cl)c2)n1	x	u	5.8µM*	u	u	10µM*
SMILES	uPA generation	HT1080NT lethal	DT40 TDP1 CPT	IL1B secr inh	HT1080 IDH1KD tx	TDP1 cell noCPT
Cc1cc2cc(C)c3nnc(SCC(=O)N4CCN(C(=O)c5ccco5)CC4)n3c2cc1C	-4%	-13%	u	-74*	u	12µM*
CC(C)CN1CC2(CCN(S(=O)(=O)c3ccccc3)CC2)C1	x	x	1%	x	x	-3%
CCOC(=O)[C@]12CCC=C1N(CCC1=CCCCC1)C(=O)[C@H](CC(=O)NCC1CCCCC1)C2	x	-11%	23µM*	0	u	u
COc1cccc(CNc2nc3cc(-c4ccc(F)cc4)sc3c(=O)n2C)c1OC	x	-13%	26µM*	-16	u	16µM*
Cc1cccc2c1-c1sc(C(=O)NCCCN3CCN(c4cccc(Cl)c4)CC3)cc1CO2	x	x	23µM*	x	x	u
Cc1cccc(NC(=O)c2nc[nH]c2C(=O)NC[C@@H](C)O)c1	x	1%	12%	-5	-12%	-21%
CCCn1ncc(CN2CCC(n3nccc3NC(=O)c3ccccc3OC)CC2)c1C	-13%	17%	u	-1	15%	-25%
Cc1nnc(Sc2cc(C(=O)NCCCN(C)Cc3ccccc3)c3ccccc3n2)s1	-10%	-9%	u	x	-3%	u
Cc1cccc(NC(=O)CCC(=O)N/N=C/c2ccc(O)cc2O)c1	-7%	u	-94%	146	u	u
C/C(=N\NC(N)=S)c1ccc2c(c1)OCCO2	-2%	2%	-23%	3	3%	u
CC1CCC(C(=O)NC(C(=O)N2CCc3ccccc3C2)C(C)C)CC1 (stereo not drawn)	2%	-9%	16µM*	9	-10%	u
C/C=C(/C(=C/C)c1ccc(O)cc1)c1ccc(O)cc1	30%	20%	u	35	11%	u
CCC(=O)N1CCc2cc(S(=O)(=O)NC(CC(C)C)C(=O)Nc3cccc(C)c3C)ccc21 (stereo not drawn)	x	x	-20%	x	x	-20%
CC(=NNC(=S)N1CCN(c2ccccn2)CC1)c1nccs1	-7%	-19%	0.015µM*	0	u	0.016µM*
COc1ccccc1NC(=O)Cn1c(O)c(N=NC(=O)c2ccccc2O)c2ccccc21	8%	-5%	0.92µM*	13	0%	1.8µM*
